# The list is not random: actives were taken first. Their share in the collection is about 7.2%.
# RE007 growth inh: qHTS Assay for Inhibitors of the HIV-1 protein Vpr. Potency, µM (highest dose often 92.2 µM), actives largely listed as inhibitors. S. pombe RE007 Vpr strain, BacTiter-Glo ATP luminescence, 24 h. 360,000 compounds, 0.21% hits; active means well fitted falling curve with a large enough effect; inconclusive means small, poorly fitted or top-dose-only effect; inactive means no such curve, though single readings can be large or run the other way; further: nearly all actives have a fitted effect of over 50% in size
#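 Fission yeast RE007 carrying one integrated HIV-1 vpr copy, seeded at OD 0.01 in PMG+AL medium with 23 nL pinned compound. Grown 24 h at 30 degrees; viability read by BacTiter-Glo luminescence after 5 min.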
# LASV entry inh: qHTS for Inhibitors of binding or entry into cells for Lassa Virus; 300,000 compounds, 1.2% hits; Potency, µM (top dose mostly 37.9 µM), most hits filed as inhibitors; Lassa virus pseudotype entry inhibition, cell reporter; calls by dose curve; tested in HEK293 cells; further: nearly all actives have a fitted effect of over 50% in size
# MARV entry inh: qHTS for inhibitors of binding or entry into cells for Marburg Virus. Marburg virus pseudotyped entry inhibition, cell reporter. Potency, µM (series often up to 37.8 µM), actives largely listed as inhibitors. 300,000 compounds, 1.8% hits. AID 540276, 2011; calls by dose curve; tested in HEK293 cells
# FMDV antiviral: High Throughput Screening for Foot and Mouth Disease Virus Antivirals; FMDV antiviral cell-based qHTS; Potency, µM (series often up to 57.9 µM), hits mostly inhibitors; 410,000 compounds, 1.2% hits; AID 1159524, 2015; calls by dose curve; tested in HEK293T cells; further: read-out not given here; nearly all actives have a fitted effect of over 45% in size
# HCV inhibitor: qHTS Assay for Inhibitors of Hepatitis C Virus (HCV); Huh7.5.1 HCVcc-Cre infection, luciferase reporter, 44 h; Potency, µM (doses to about 41.8 µM), usual class: inhibitors; 340,000 compounds, 3.4% hits; AID 651820, 2012
#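 Compounds are dispensed onto cells plated 4 h earlier at 1,000 per well, with HCVcc-Cre virus (about 0.5 moi) added next. Following 44 h of culture, luminescent signal is measured for 15 sec after 15 min with substrate at room temperature.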
# Sm TGR inh: qHTS Assay for the Inhibitors of Schistosoma Mansoni Peroxiredoxins; AID 485364, 2010; Potency, µM (doses to about 114 µM), most hits filed as inhibitors; 360,000 compounds, 3% hits; Schistosoma mansoni thioredoxin glutathione reductase (TGR), Q962Y6; purified TGR, DTNB reduction, TNB absorbance 405 nm; further: nearly all actives have a fitted effect of over 60% in size
#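 Kinetic colorimetric format: TGR-catalysed, NADPH-driven DTNB reduction monitored via TNB absorbance. Enzyme dispensed at 20 nM; compound exposure 15 min at room temperature before reaction start.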
# Numbers stand for hits; – = inactive; ? = inconclusive; · = no result shown; ! = not active in a repeat; [ ] = remark or other dose. Unless noted, the call rests on the fitted dose curve; in most records, active means well fitted curve in the direction sought with a large enough effect; inconclusive means small, poorly fitted or top-dose-only effect, or another doubt; inactive means no such curve, though single readings can be large; an effect the other way counts as inactive or inconclusive.
SMILES,RE007 growth inh,LASV entry inh,MARV entry inh,FMDV antiviral,HCV inhibitor,Sm TGR inh
Cc1ccc(C(=O)Nc2ccc(F)c(S(=O)(=O)N3CCOCC3)c2)s1,–,·,·,?,?,·
CCC(=O)c1ccc(OCC(=O)Nc2cc(S(=O)(=O)N3CCCCC3)ccc2OC)cc1,–,·,·,–,11µM,–
O=C(Nc1nccs1)c1ccc(-c2ccccc2[N+](=O)[O-])o1,–,?,?,–,?,–
Cc1ccc(CCNC(=O)c2ccc(CNS(=O)(=O)c3ccc(F)cc3)cc2)cc1,·,–,·,–,·,–
COc1cccc([C@H]2Oc3ccc(OC)cc3/C(=N\OC[C@@H](C)[C@H](OCc3ccccc3)C(C)C)[C@@H]2O)c1,·,·,–,·,·,·
Cc1ncc(CO)c(CNc2ccc(Oc3ccccc3)cc2)c1O,–,?,–,–,11µM,–
O=C(Cc1cccc(NC(=O)C2CCCN(C(=O)CCc3ccccc3)C2)c1)Nc1cccc(C(=O)N2CCCCC2)c1 (centres undefined),–,·,·,?,4.5µM,·
CCCc1nc2sc3c(SCC(=O)NCc4ccco4)ncnc3c2c2c1CCC2,–,–,?,–,?,16µM
Cc1ccc(C(=O)NNc2ncnc3c2cnn3C)cc1,–,–,–,–,–,–
NS(=O)(=O)c1ccc(-c2ccc(/C=C3\C(=O)Nc4ccccc43)o2)cc1,·,·,·,·,·,–
COCCn1c(C)cc(O)c(C(c2ccccc2)N2CCN(c3ccc(F)cc3)CC2)c1=O (centres undefined),·,–,·,–,·,3.2µM
CN1CCN(c2ncnc3c2[nH]c2ccc(F)cc23)CC1,–,–,–,?,10µM,–
O=C(c1ccc(-c2ccc(Cl)cc2)o1)N1CCN(c2ccc([N+](=O)[O-])cc2Cl)CC1,–,?,–,–,?,–
COc1ccc(O[C@H]2C=C[C@@H](c3ccccc3)O[C@H]2COC(=O)CCC(C)=NO[C@@H](C)c2cc(-c3c(C)cc(C)cc3C)no2)cc1,·,·,–,·,·,·
Cc1ccc(C)c(CN2C(=O)c3ccccc3S(=O)c3ccc(C(=O)N4CCN(c5ccccn5)CC4)cc32)c1 (centres undefined),–,?,?,–,11.2µM,–
CCN(CC)c1ccc(C(=O)N/N=C/c2ccccc2OC(F)F)cc1,–,·,·,–,11µM,–
COc1cc(NC(=O)c2noc3c2CCc2ccccc2-3)cc(OC)c1OC,·,–,–,?,·,–
Cc1nc(N2CCCC2)c2c(C(=O)Nc3cccc(Cl)c3C)c(C)oc2n1,·,–,·,–,·,–
Cn1c(=O)c2c(n3c4ccccc4nc13)NC(=O)CC2c1cccc(F)c1 (centres undefined),·,–,·,–,·,–
COc1ccc(Cn2ccc3nc(C)c(C(=O)N4CCN(c5cccc(OC)c5)CC4)cc3c2=O)cc1,·,?,·,?,·,–
CCOC(=O)/C=C/C(=O)Nc1ccccc1-c1ccccc1NC(=O)/C=C/C(=O)OCC,–,12.6µM,?,?,12.6µM,12.6µM
Cc1cccc(-c2nc(Cn3c(SCc4cc(C)ccc4C)nc4ccncc43)c(C)o2)c1,·,–,–,?,·,79.4µM
COc1ccc(Cl)cc1NC(=O)CSc1c2c(nc3ccccc13)CCC2,·,–,–,?,·,–
Cc1cc(/C=N/NC(=O)C(O)(c2ccccc2)c2ccccc2)c(C)n1-c1cccc(C(=O)O)c1,–,·,·,–,–,32µM
COc1ccc(OCCCC(=O)Nc2cc(S(=O)(=O)N3CCCCC3)ccc2OC)cc1,–,·,·,–,?,–
SMILES,RE007 growth inh,LASV entry inh,MARV entry inh,FMDV antiviral,HCV inhibitor,Sm TGR inh
O=C(Nc1ccc(S(=O)(=O)N2CCOCC2)cc1)c1ccc([N+](=O)[O-])s1,–,?,–,–,8.9µM,–
CCOC(=O)c1[nH]c2c(c1Cc1ccccc1)C(=O)CC(c1ccc(Cl)cc1)C2 (centres undefined),·,–,?,–,·,–
COc1cccc(CNC(=O)c2ccc(-c3nc(CS(=O)c4ccccc4)c(C)o3)cc2)c1 (centres undefined),·,–,·,–,·,?
CCN1C(=O)/C(=C/C=C2\C=CN(CC)c3ccccc32)SC1=S,–,–,?,13µM,?,?
CC(C)n1ncc2c(C(=O)Nc3ccccc3SCC(N)=O)cc(C3CC3)nc21,–,·,·,–,·,·
O=C(Nc1nc(-c2ccco2)c(-c2ccco2)s1)c1ccc(F)cc1F,–,–,–,–,?,10µM
CN(C)c1ccc(C=C2C(=O)NC(=O)NC2=O)cc1[N+](=O)[O-],–,–,–,–,–,–
CCCNC(=O)N[C@H]1CC[C@@H](CCn2cc(-c3cccc(F)c3)nn2)O[C@@H]1CO,–,·,·,–,·,·
O=C(NCc1ccccc1)c1ccc(Cn2c(=O)c3cccn3c3cccnc32)cc1,·,?,·,–,·,–
Cc1cccc(NC(=O)C2CCN(S(=O)(=O)c3c(C)nn(C)c3C)CC2)n1,–,·,–,?,25µM,–
CC(=O)c1cccc(NC(=S)NC(=O)c2cccc(C)c2)c1,·,–,?,–,–,28µM
COc1cc(OC)c(N(C)C(=O)c2sc3nc4n(c(=O)c3c2C)CCCC4)cc1Cl,·,–,·,–,·,31.6µM
O=C(CNC(=O)c1ccco1)N/N=C/c1cc(Br)ccc1O,–,·,2µM,–,?,–
CCOc1ccc2[nH]c3c(N4CCc5ccccc5C4)ncnc3c2c1,?,?,10µM,–,–,–
Cc1nc2sc(-c3ccccc3)cc2c(=O)n1-n1cccc1,–,?,?,–,–,–
COC(=O)c1c(NC(=O)/C=C/C(=O)O)sc(C)c1-c1ccc(C(C)C)cc1,–,5.6µM,–,14µM,–,?
CCN1CCOC(CC(=O)Nc2cccc([N+](=O)[O-])c2)C1=O (centres undefined),?,–,–,–,–,11µM
COc1ccccc1-c1oc2ccccc2c1-c1ccc2cc[nH]c2c1,–,·,·,–,11.2µM,?
OC(CNc1ccccc1)COc1ccc(OCC(O)CNc2ccccc2)cc1 (centres undefined),–,?,11µM,?,?,–
CSc1ccc(CCNC(=O)c2cc3n(n2)CCCN(Cc2ccc(C)cc2)C3=O)cc1,·,–,·,–,·,–
O=C1NC(=S)N/C1=C/c1cccnc1,–,·,·,–,–,–
O=C(/C=C\c1ccco1)NC(=S)Nc1ccccc1O,–,·,·,–,–,8.9µM
CCCCCc1ccc(-c2nnc(N)s2)cc1,–,–,–,–,–,–
COc1ccc2[nH]c3c(N4CCN(Cc5ccc6c(c5)OCO6)CC4)ncnc3c2c1,–,?,?,?,?,–
CCN(c1ccccc1)C(CNS(=O)(=O)c1ccccc1)c1ccccc1 (centres undefined),·,?,–,–,·,–
COc1ccc(Cl)cc1NC(=O)CN1C(=O)CCS(=O)(=O)c2ccccc21,–,–,–,–,–,50µM
COc1cc(/C=N/Nc2ccccc2)ccc1O,–,–,?,–,–,40µM

# High-throughput results deposited in PubChem by National Center for Advancing Translational Sciences (NCATS).
